# From PubChem BioAssay AID540256 (National Center for Advancing Translational Sciences (NCATS), 2011)
# Out of some 300,000 compounds screened, about 3,700 (1.2%) were called active. Where a call stands in place of a potency, no number is given. Roughly 20% stayed inconclusive and do not appear here. Calls come from the whole dose curve; tested in HEK293 cells. Only a selection was taken, and actives are over-represented in it overall.
# Assay: qHTS for Inhibitors of binding or entry into cells for Lassa Virus; note: nearly all actives have a fitted effect of over 50% in size
# Settings: Lassa virus pseudotype entry inhibition, cell reporter; series mostly up to 37.9 µM
# Potency is the fitted concentration of half-maximal effect.
row,Structure (SMILES),Potency
1,O=C(Nc1cccc(C(=O)NC2CC2)c1)c1ccc(F)c(S(=O)(=O)N2CCOCC2)c1,inactive
2,c1ccc(CCc2ccccn2)cc1,inactive
3,COc1cccc(N(CC(=O)N2CCc3ccccc3C2)S(C)(=O)=O)c1,inactive
4,COc1ccccc1NS(=O)(=O)c1ccc(C(=O)N2CCN(c3ccccc3O)CC2)cc1,inactive
5,CCc1cccc(CC)c1NC(=S)NCc1ccc2[nH]c(C)cc2c1,18.4 µM (active)
6,CCOc1ccc(/C=N\NC(=O)c2c(C)nc3cc(C)ccn23)cc1,inactive
7,O=C(NCc1cccnc1)c1cn(-c2ccccc2)nc1-c1cccs1,inactive
8,CC(=O)OC1CCC2(C)C(=CCC3C4CC(=O)N(O)C(=O)C4(C)CCC32)C1 (stereo unspecified),inactive
9,Cc1sc2ncnc(N3CCC(C(=O)NNC(=O)c4ccc(F)cc4)CC3)c2c1C,inactive
10,CCCCN1CC(COc2ccccc2)Oc2cccc(F)c2S1(=O)=O (stereo unspecified),inactive
11,c1ccc(C(c2ccccc2)N2CCN(Cc3nnnn3C3CCCCC3)CC2)cc1,11.6 µM (active)
12,Cc1cc(C2=NNC(=Nc3ccc(S(=O)(=O)N4CCOCC4)cc3)SC2)c(C)n1CC1CCCO1 (stereo unspecified),inactive
13,O=C(CCC(=O)c1cccs1)NCc1ccccc1,inactive
14,COc1ccc(C(=O)O/N=C(\N)Cc2ccc(Cl)cc2Cl)cc1OC,20 µM (active)
15,COc1ccc(Cc2nc3ccc(C(=O)NCC4CCOCC4)cc3o2)cc1OC,inactive
16,CCN(c1ccccc1)S(=O)(=O)c1ccc(C(=O)Nc2nccs2)cc1,inactive
17,N#C/C(=C/c1ccc(N2CCCCC2)o1)C(=O)NCCc1c[nH]c2ccccc12,7.08 µM (active)
18,O=C(CC1Sc2ccccc2NC1=O)NNc1ccc(Cl)c(Cl)c1 (stereo unspecified),inactive
19,Cc1ccc(N(CC(=O)NC2CCCCC2)C(=O)CCCC(=O)Nc2ccccn2)c(C)c1,inactive
20,Cc1cc(NC(=O)CCC(=O)N(CC(=O)NCC2CCCO2)c2ccccc2)no1 (stereo unspecified),inactive
21,Cc1cccc(N2CCN(C(=O)CCn3c(=O)c4cccn4c4cccnc43)CC2C)c1 (stereo unspecified),7.94 µM (active)
22,O=C(Nc1nnc(S(=O)(=O)N2CCCc3ccccc32)s1)c1cccc(F)c1,inactive
23,CCOc1ccc(CN2CCNC(=O)C2CC(=O)NCCCC2CCCC2)cc1 (stereo unspecified),inactive
24,Cc1cc(S(=O)(=O)Nc2ccc(C(=O)NCC(c3ccco3)N3CCCC3)cc2)ccc1F (stereo unspecified),inactive

row,Structure (SMILES),Potency
1,COC(=O)c1ccccc1NC(=O)C(Cc1ccccc1)N1Cc2ccccc2C1=O (stereo unspecified),inactive
2,COc1ccc(C2NCCCC2c2ccccc2)cc1 (stereo unspecified),inactive
3,Cc1ccc(-n2c(/C=C/c3cccc(C(F)(F)F)c3)nc3ccccc3c2=O)cc1,inactive
4,O=C(O)CCCCc1nc2ccccc2s1,inactive
5,CCOC(=O)CC1C(=O)NCCN1c1nc2c(C)cccn2c(=O)c1/C=C1\SC(=S)N(C(C)CC)C1=O (stereo unspecified),6.31 µM (active)
6,O=C(CCCn1c(=O)c2cccn2c2cccnc21)NCc1ccc(F)cc1,inactive
7,CCC(=O)Nc1ccc2nc(SCC(=O)N3CCc4ccccc43)sc2c1,inactive
8,Cc1ccc(S(=O)(=O)n2oc(=O)c(C3CCCCC3)c2N)cc1,inactive
9,COc1ccccc1C(=O)NC(CCSC)C(=O)N1CCN(C/C=C/c2ccccc2)CC1 (stereo unspecified),inactive
10,CC(/C=C/c1ccccc1)=N\NC(=O)C1CC1(C)c1ccccc1 (stereo unspecified),1.03 µM (active)
11,O=c1[nH]c(N2CCN(Cc3ccc4c(c3)OCO4)CC2)nc2c1CCCC2,inactive
12,COc1ccc(/C=C2\SC(=O)N(CCC(=O)NC3CCS(=O)(=O)C3)C2=O)cc1 (stereo unspecified),inactive
13,COc1ccc(CCNCc2c(-c3ccccc3)n(C)c3ccccc23)cc1,8.91 µM (active)
14,O=C(NCCc1ccc(Cl)cc1)c1ccc2c(c1)N(Cc1ccc(F)cc1)C(=O)CS2,inactive
15,CC(C)(C)C(=O)Nc1cccc(-c2ccc[nH]2)n1,inactive
16,C/C(=N\NC(=O)COc1ccc(C)cc1[N+](=O)[O-])c1ccc2c(c1)OCCO2,inactive
17,Cc1ccc(N(C(=O)c2sc(C)nc2C)C(C(=O)NC(C)(C)C)c2ccncc2)cc1 (stereo unspecified),inactive
18,Fc1ccc(-c2nc(Nc3cccc(Cl)c3)nc3c2COc2ccccc2-3)cc1,inactive
19,O=C(CNC(=O)c1ccccc1Br)NCCSc1ccc(Br)cc1,inactive
20,CC1CCN(C2=NC(=O)/C(=C/c3ccc(O)cc3)S2)CC1,inactive
21,CCN(c1ccccc1)S(=O)(=O)c1cccc(C(=O)O)c1,inactive
22,COc1cc(C(=S)N2CCOCC2)cc(OC)c1OC(=O)c1ccc([N+](=O)[O-])cc1[N+](=O)[O-],inactive
23,Cc1ccc(OCc2cc(C(=O)N(C)CCn3ccnc3C)no2)cc1C,inactive
24,COc1ccc(N2CCN(CCNC(=O)Nc3cc(Cl)ccc3Cl)CC2)cc1,inactive

row,Structure (SMILES),Potency
1,Cn1c(N)c(C(=O)COC(=O)c2cccc(S(=O)(=O)N3CCOCC3)c2)c(=O)n(C)c1=O,inactive
2,O=C(N/C(=C/c1ccc(Cl)cc1)C(=O)N1CCCCC1)c1ccco1,inactive
3,CCOC(=O)C1(Cc2ccccc2C)CCCN(C(=O)c2ccc(COC)o2)C1 (stereo unspecified),inactive
4,CC(C)(C)OC(=O)N/N=C/c1cn(-c2ccccc2)nc1-c1cccnc1,inactive
5,COc1cccc(-c2cc(C(=O)N/N=C/c3ccc(OC)c(COC(C)=O)c3)c3ccccc3n2)c1,inactive
6,NC(CSC1(c2ccccc2)c2ccccc2-c2ccccc21)C(=O)O (stereo unspecified),inactive
7,C=C(C)COc1ccc(-c2n[nH]c(C)c2-c2ccccc2OC)c(O)c1,7.08 µM (active)
8,O=C(CC1SC(=Nc2ccccc2F)N(CCN2CCOCC2)C1=O)Nc1ccc(F)cc1F (stereo unspecified),11.2 µM (active)
9,CN1CCN(CCCCOc2cccc3ccccc23)CC1,inactive
10,CC(=O)Nc1ccc(S(=O)(=O)NCC(=O)OCC(=O)c2ccc[nH]2)cc1,inactive
11,COc1ccc2c(c1)C(=O)Nc1cc(Cl)ccc1N2,inactive
12,CC(C)c1nc2sc3c(c2c(=O)n1N)CC(C)(C)OC3,inactive
13,Cc1ccc(CNC(=O)COc2ccc3c(c2)CCC3)cc1,18.4 µM (active)
14,O=C(NCCN1CCN(Cc2ccccc2)CC1)c1cc2c(=O)[nH]c3ccccc3c2s1,inactive
15,NS(=O)(=O)c1ccc(CCNc2nc(C(F)(F)F)nc3ccccc23)cc1,inactive
16,O=C(c1ccco1)n1nc(-c2ccc(Cl)cc2)nc1NCc1ccccc1,inactive
17,Cc1cccc(C=CC(=O)c2ccc(Cl)cc2)c1,inactive
18,c1ccc(-c2cc3c(NCC4COc5ccccc5O4)ncnc3s2)cc1 (stereo unspecified),11.6 µM (active)
19,O=C(CC(=O)Nc1ccc(Cl)c(Cl)c1)N/N=C/c1ccc(O)cc1,inactive
20,N#CC1(Nc2ccc(-c3ccc(Cl)cc3)cc2)CCCC1,inactive
21,COc1cc(Nc2nccc(-c3cnn4ncccc34)n2)cc(OC)c1,2.5 µM (active)
22,COc1ccc2nc(/N=C(\N)NC(=O)Nc3ccccc3)nc(C)c2c1,inactive
23,CC(C)(C)CC(C)(C)NCC(O)COCCOc1ccc(Br)cc1 (stereo unspecified),13 µM (active)
24,O=C(Nc1ccc(O)cc1)c1ccc(NC(=O)c2ccco2)cc1,inactive

row,Structure (SMILES),Potency
1,O=C(Nc1ccccc1C(=O)Nc1ccncc1)c1ccc([N+](=O)[O-])cc1,inactive
2,O=C(Nc1cccc(Br)c1)C1CC(=O)N(C2CCCC2)C1 (stereo unspecified),inactive
3,CCCCCCCCn1c2c(c(=N)c3c1CCC3)CCCC2,5.62 µM (active)
4,CCOC(=O)c1ccc(NC(=O)C2CCN(S(=O)(=O)c3ccc4c(c3)CCCC(=O)N4)CC2)cc1,inactive
5,O=C(Nc1ccc(NC(=O)c2cccs2)cn1)c1ccco1,3.98 µM (active)
6,CCOC(=O)N1CCN(C(=O)C2CCCN(c3ncnc4c3sc3cccc(F)c34)C2)CC1 (stereo unspecified),inactive
7,CCOC(=O)c1c(S(=O)(=O)Nc2cccc(Cl)c2)c(C)n(C)c1C,inactive
8,NC(N)=N/N=C/c1ccc(Cl)c([N+](=O)[O-])c1,inactive
9,COc1cccc(NC(=O)CC2C(=O)NCCN2C(=S)Nc2ccc(F)cc2)c1 (stereo unspecified),inactive
10,CCN(CC)S(=O)(=O)c1ccc(N(C)Cc2cccc(OC)c2OC)nc1,inactive
11,COc1ccccc1-c1n[nH]c2c1[C@H](C)CC[C@H]2C(C)C,inactive
12,Nc1cccnc1Sc1ccccc1,inactive
13,Cc1cc(C)c(-c2n[nH]c3c2C(c2ccccc2F)N(CCO)C3=O)c(O)c1 (stereo unspecified),inactive
14,COC(=O)c1cnc(N2CCN(c3ccccc3OC)CC2)c2ccccc12,inactive
15,Cc1cc(C)c2nc(SCCC#N)nc(C)c2c1,inactive
16,COc1ccc(-c2cc(-c3ccccc3)nc3c2COc2ccc(Cl)cc2-3)cc1,inactive
17,CC1=CC(C)(C)Nc2ccc(OC(=O)CN3C(=O)C4CCCCC4C3=O)cc21 (stereo unspecified),inactive
18,CN1CCCC(OC(=O)COc2ccc(Br)cc2)C1 (stereo unspecified),inactive
19,C/C(=N\NC(=S)Nc1ccc(C)cc1)c1cc2ccccc2o1,6.51 µM (active)
20,CCN(CC)c1ccc(S(=O)(=O)N2CCCCC2)cc1NC(=O)C1=COCCO1,inactive
21,COc1ccc(C(C(=O)NC2CCCCC2)N(C(=O)c2snc(C(N)=O)c2N)c2ccccc2OC)cc1 (stereo unspecified),10 µM (active)
22,Cc1c(C(=O)Nc2cccc(S(=O)(=O)N3CCOCC3)c2)oc2ccccc12,inactive
23,CC(C)c1ccc(C=NNc2ccc([N+](=O)[O-])cn2)cc1,inactive
24,CCCC(O)(c1ccccc1)C(c1ccccc1)c1ccccn1 (stereo unspecified),inactive
